Shown are actives, neighbours in structure and some others; about 1.5% of the full set was active somewhere.
Akt phos inh: inhibitors of Akt phosphorylation; AID 651550; Neuro2A IGF-stimulated pAkt S473 HTRF, 20 min; stronger effect = lower value; activity change, % for hits at 50 µM; 360,000 tested, 0.32% active; in the data active = activity change below about -80%; inconclusive = mostly about -51% to -80%; note: % is set by controls: 0 for no effect and ±100 for the full control effect
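Neuro2A cells in DMEM with 0.5% FBS, overnight at 37 deg C, given compound at single 50 µM final, then IGF (6 nM final) for 20 min at 37 deg C. Lysed; phospho-Akt Ser473 by HTRF after 24 h, 665/615 ratio.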
TCR act: activators of T cell receptors; Potency, µM (series often up to 9.22 µM), for the others: at the top dose activation of IL-2 secretion, hits mostly activators; 330,000 tested, under 10 active; primary human leukocytes, anti-CD3, IL-2 HTRF, 48 h; note: % of control where 0% means no effect
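TCR engagement came from a-CD3 beads alone, with compounds added to primary human leukocytes for 48 hr. Secreted IL-2 bridged europium cryptate- and d2-labelled anti-IL-2 antibodies, giving FRET emission at 665nm after 320nm excitation.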
BRCA1 expr up: BRCA1 expression activation | 380,000 tested, 1.1% active | Potency, µM (top dose mostly 46.1 µM), inactives show at the top dose activation, hits mostly activators | AID 624202 | MCF7-BRCA1-FFLuc reporter, luminescence, 48 h; response scale: scaled: vehicle 0%, 10 µM genistein 100%; note: potency is the fitted concentration of half-maximal effect; nearly all actives have a fitted effect of over 80% in size
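Cells: MCF7-BRCA1-FFLuc, 2000/well. Exposure: 48 h, 37 °C, 5% CO2. Read: luminescence, 15 min post-substrate. Controls: genistein 10 microM (maximal activation), DMSO (neutral).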
PINK1 modulator: changes PINK1 expression | Potency, µM (series often up to 76.6 µM), without a hit: top-dose activation (PINK1 increase), usual class: activators | 410,000 tested, 0.2% active | PINK1 immunofluorescence, high-content cytometry, 24 h; active = well fitted activation curve with a large enough effect; inconclusive = small, poorly fitted or top-dose-only effect; cell line not stated here; note: potency is the fitted concentration of half-maximal effect; % of control where 0% means no effect; nearly all actives have a fitted effect of over 65% in size
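Fluorescence from anti-PINK1 antibody, together with nuclear and cell stains, was scanned on a laser-scanning cytometer. Before staining, stable-line cells were incubated 24 hours with compounds at 5 concentrations; primary antibody 12 h at 10 degrees C.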
The depositor's hits bear a star; i = inactive; ? = inconclusive; · = no result given; [ ] = another dose, or the depositor's remark. Unless noted, calls come from the whole dose curve; as a rule, active = well fitted curve in the direction sought with a large enough effect; inconclusive = small, poorly fitted or top-dose-only effect, or another doubt; inactive = no such curve, though single readings can be large; an effect the other way counts as inactive or inconclusive.

SMILES | Akt phos inh | TCR act | BRCA1 expr up | PINK1 modulator
O=C(CC1(c2cccc(F)c2)CC(=O)N(Cc2cccnc2)C1=O)N1CCCCCCC1 (centres undefined) | · | · | · | 2%
O=C(Nc1ccc(Oc2cccnc2)cc1)c1ccccc1Cl | i | -7%[46.1 µM] | 87% | 4%
COc1ccc(C(=O)Nc2ccc(N3CCN(C)CC3)cc2)cc1 | i | · | 2.2µM* | -1%
O=C(NCc1ccccn1)c1ccc([N+](=O)[O-])cc1 | i | 0%[46.1 µM] | -2% | 2%
O=C(NCCc1ccccc1)Nc1ccc2c(c1)OCO2 | i | -1% | ? | 2%
O=C(Nc1ccccc1)c1ccc(NC(=O)C2CC2)cc1 | i | 3% | 4µM* | 9%
c1csc(-c2nnc(NC3CCCCC3)c3ccccc23)c1 | i | 3%[46.1 µM] | -52% | 32µM*
Cc1ccc(-n2nnc3ccccc3c2=O)cc1C | i | 0% | 4.5µM* | 5%
CCCN1CCN(C(=O)c2cnn(-c3ncc4c(n3)-c3ccccc3CCC4)c2COC)CC1 | · | · | · | 2%
N/C(=N\OC(=O)c1ccccc1)c1cccnc1 | i | 0% | 11µM* | -1%
COc1cc(=O)n2c(c1C(=O)NC(C)c1ccco1)CCN(C(=O)c1cc(C)cc(C)c1)CC2 (centres undefined) | · | · | · | 1%
Cc1c(C#N)c2ncn(Cc3ccccn3)c(=O)c2n1-c1ccccc1 | i | 5% | 0% | 0%
COc1ccc(NC(=O)c2coc3ccccc23)cc1OC | · | 0% | 10µM* | 11%[38.3 µM]
Cc1cnc(C)c(-c2ccc(F)c3c2OC(CNC(=O)Cc2c(C)[nH]c4ccccc24)C3)n1 (centres undefined) | · | · | · | 0%
CCCC(=O)Nc1sc(C)c(-c2ccc(OC)cc2)c1C#N | i | -9%[46.1 µM] | -17% | ?
O=C(Nc1ccc2c(c1)CCC2)c1c(F)cccc1Cl | i | 0% | 5µM* | 0%
O=C(Nc1nc(-c2cccs2)cs1)C1=COCCO1 | i | 2%[46.1 µM] | 4µM* | -1%
CCOC(=O)C1CCCN(C(=O)CCc2nnc(-c3ccc(C(C)=O)s3)o2)C1 (centres undefined) | i | -6% | 13µM* | 0%
CCN=C1SC(CC(=O)NC(N)=O)C(=O)N1CC (centres undefined) | -106%* | 0% | -4% | -2%
COC(=O)C1(C)NC(c2cccs2)C2C(=O)N(c3ccc(F)cc3)C(=O)C21 (centres undefined) | -107%* | -3% | 0% | 0%
CCn1c(O)c(/C=C2\C=Nc3ccccc32)sc1=Nc1ccccc1 | -89%* | -1% | 20% | 11%[38.3 µM]
COCCNc1oc(-c2ccc(C)cc2)nc1C#N | i | -1% | ? | 0%
Cc1noc(C)c1CSc1nc2ccccc2s1 | i | 5% | -8% | 0%
Cn1c(-c2ccc(C(C)(C)C)cc2)n[nH]c1=S | i | -5% | 20µM* | -2%
O=C(N=C1N=C2C=CC=CN2Cc2ccccc21)c1ccc(S(=O)(=O)N2CCOCC2)cc1 | i | -4% | 10µM* | 1%
SMILES | Akt phos inh | TCR act | BRCA1 expr up | PINK1 modulator
COc1cccc(C2(CC(=O)N3CCC(c4nc5ccccc5o4)CC3)CC(=O)N(C)C2=O)c1 (centres undefined) | · | · | · | 0%
COc1ccc(NC(=O)N2CC[C@@]3(CCCN(C(C)=O)C3)C2)cc1 | · | · | · | 0%
O=C(Nc1ccccc1)N1CCC(c2ccccc2)C1 (centres undefined) | i | -2% | 3.2µM* | 0%
CCC1CCCCN1CCCNC(=O)c1ccc2c(c1)N(Cc1ccc(Cl)cc1)C(=O)c1ccccc1S2(=O)=O (centres undefined) | · | · | -37% | -1%
CC1CCN(CCc2nc3cc(NC(=O)Nc4ccccc4)ccc3n2C)CC1 | i | 0% | 14µM* | -1%
CCc1nc2oc3ccc(C)cc3c(=O)c2cc1C(=O)OC | i | 2% | 6.3µM* | 10%
COCCNC(=O)c1cc(-c2cccc(OC)c2)on1 | i | · | ? | -3%[38.3 µM]
CC(C)(C)C1CCC(=O)N(CCSc2ccccc2)CC1 (centres undefined) | i | 0% | 3.5µM* | 7%
CN(C)c1ccc(/C=C/c2nc3ccccc3s2)c(Cl)c1 | · | · | -66% | 6%
CCCCN(C)CCNC(=O)c1cc2cc3ccc(OC)cc3nc2o1 | i | 7% | 15% | 2%
Nc1ccccc1C#Cc1ccccc1 | i | 7% | 11µM* | 7%
C(=N\N1CCN(c2ccccn2)CC1)/c1ccccn1 | i | -1% | 11µM* | -1%
CSc1ncccc1C(=O)NCC1Cc2cc(-c3cnccn3)ccc2O1 (centres undefined) | · | · | · | -1%
